Bioassay records: PubChem, National Center for Advancing Translational Sciences (NCATS)
Compounds with a hit are over-represented: about 2.1% of the library has one in this group of screens.
Abeta yeast res – qHTS for compounds that reverse cellular toxicity of Amyloid beta (A-beta) peptide in yeast: Primary Screen. Potency, µM (titrated, usually from 46.1 µM), most hits filed as activators. actives 0.063% (n = 410,000). yeast expressing A-beta42, growth rescue, OD600, 48 h; response scale: 0% DMSO, 100% iron-clioquinol control; also: nearly all actives have a fitted effect of over 55% in size
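Yeast growth medium received pinned compounds, then yeast cells expressing toxic A-beta were added; plates incubated at 30 C for 48 hr. Growth read as absorbance at 600 nm, normalized to DMSO and equimolar FeCl3 plus clioquinol controls.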
aSyn yeast inh – qHTS of alpha-syn Inhibitors; Yeast expressing alpha-synuclein, growth rescue, BacTiter-Glo, 24 h; Potency, µM (doses to about 46.1 µM), for inactives: at the highest dose growth rescue (activation), actives largely listed as activators; actives 0.14% (n = 370,000); AID 652106, 2013; also: % of control where 0% means no effect; nearly all actives have a fitted effect of over 65% in size
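Screening used galactose-induced yeast with toxic alpha-synuclein levels, exposed to compound for 24 hr at 30 deg C. Cell growth, read with BacTiter-Glo luminescence, gave the measured signal.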
FUS yeast rescue – qHTS for Suppressors of FUS Proteinopathy: Primary screen using FUS-linked yeast assay; S. cerevisiae FUS-expressing, growth rescue, OD600, 24 h; Potency, µM (titrated, usually from 76.6 µM), actives largely listed as activators; actives 0.24% (n = 390,000); AID 1347120, 2019;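 also: plate controls were DMSO vehicle for no effect and reference control for full effect; nearly all actives have a fitted effect of over 55% in size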
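Quantitative HTS measuring growth restoration of FUS-toxic yeast. Galactose-induced cells (OD 0.005) were exposed 24hr at 30C to compounds at several concentrations, then absorbance at 600 nm was recorded.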
TDP43 rescue – qHTS of TDP-43 Inhibitors. TDP-43 expressing yeast growth rescue, BacTiter-Glo, 24 h. AID 652104, 2013. actives 1.8% (n = 410,000). Potency, µM (series often up to 46.1 µM), inactives show at the highest dose growth rescue (activation), usual class: activators; also: % of control where 0% means no effect; nearly all actives have a fitted effect of over 50% in size
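In this qHTS, compounds that restore growth of yeast expressing TDP-43 appear as activators. Cells (OD600=0.02, galactose medium, raffinose-pregrown) are incubated with compound 24 hr at 30 deg C and growth is quantified by BacTiter-Glo.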
Numbers without * were called inactive; i = inactive; ? = inconclusive; / = no result given; [ ] = dose if it differs, or a comment. Calls follow the shape of the dose curve; as a rule, active = well fitted curve in the direction sought with a large enough effect; inconclusive = small, poorly fitted or top-dose-only effect, or another doubt; inactive = no such curve, though single readings can be large; an effect the other way counts as inactive or inconclusive. Potency is read from the fitted curve at half-maximal effect.

SMILES | Abeta yeast res | aSyn yeast inh | FUS yeast rescue | TDP43 rescue
CC1(C)CC(=O)C(N=Nc2cc(Cl)c(Cl)c(Cl)c2)=C(O)C1 | i | 6% | i | 7%
CC(C)COc1ccc(CC(=O)NO)cc1 | / | 8% | / | /
CCc1ccc(NC(=O)CSc2nc3c([nH]c4ccccc43)c(=O)n2C)cc1 | i | / | i | 1%
OC(c1ccccc1)c1nc(-c2cccc(F)c2)cs1 (stereo unspecified) | i | 25% | i | ?
CCOc1ccc(NC(=O)c2cc(S(=O)(=O)NC3CCCCCC3)ccc2F)cc1 | i | / | i | 13µM*
CCOC(=O)CNC(=S)N(Cc1ccccc1F)C1CCCCC1 | 7.1µM* | -1% | i | ?
CCNc1nc(NC(C)C)nc(SCCOC(=O)c2ccccc2)n1 | i | -16% | i | 13µM*
COc1ccc(S[C@]2(C(=O)N3CCOCC3)CC(=O)N(C(=O)CCc3ccccc3)[C@@H]2c2ccc(OC)cc2)cc1 | / | / | i | /
Cc1ccc(C)c(S(=O)(=O)N2CCN(c3nc(-c4cccnc4)nc4ccccc34)CC2)c1 | i | 9% | i | 16µM*
COc1ccc(CN2C(=O)NC3(CCCCC3)C2=O)cc1F | i | 4% | i | 22%
Cc1nc2ccc(C(=O)N3CCN(C(=O)C(Cl)Cl)CC3)cc2n1C1CCCC1 | / | / | i | /
CN(C)c1c(Br)cc(C=O)cc1Br | / | 1% | / | /
CC(C)(C)n1nc(-c2ccc(F)cc2)c2c(N)ncnc21 | i | ? | i | -62%
CCC(=O)Oc1ccc(-c2nc3ccccc3c(=O)o2)cc1 | i | / | i | 4µM*
CCCS(=O)(=O)N1CCN(C(=O)c2ccc(-c3ccccc3)cc2)CC1 | i | ? | i | 18µM*
COC(=O)c1sccc1S(=O)(=O)N(CC(=O)Nc1ccccc1C)c1ccc(Cl)cc1 | i | / | 32µM* | -10%
CC1(C(=O)Nc2ccc3c(c2)OCCO3)CN(S(C)(=O)=O)CC(=O)N1Cc1cccc(C(F)(F)F)c1 (stereo unspecified) | i | 13% | i | 22µM*
COc1ccc([C@H]2CC(=O)C=C(c3cc(Cl)cc(Cl)c3)C2)cc1 | i | -1% | i | 28%
COc1cc(C(=O)NC(=S)Nc2ccccc2N2CCOCC2)cc(OC)c1OC | i | -13% | i | -24%
O=c1c2ccccc2nc(/C=C/c2ccc(Cl)cc2)n1CCO | i | 5% | i | 11µM*
C#CCOCCOCCOCCNc1nc(N2CCN(C(=O)Cn3cc(CCCN=C(N)N)nn3)CC2)nc(N2CCN(C(=O)[C@H](Cc3ccc(O)cc3)n3cc(CCO)nn3)CC2)n1 | / | / | i | /
CCOC(=O)c1c(N)sc2c(O)c(Br)ccc12 | i | -21% | i | 11µM*
CCCC(=O)N/C(N)=N/c1nc2ccccc2o1 | i | -18% | i | 13µM*
COc1ccc([C@H]2CC(=O)C=C(c3ccc(OC)cc3OC)C2)cc1 | i | 12% | ? | 0%
Cc1nc2cc(C(=O)NCCC3=CCCCC3)ccc2n1-c1ccc(Br)cc1 | i | / | 25µM* | ?
SMILES | Abeta yeast res | aSyn yeast inh | FUS yeast rescue | TDP43 rescue
C=CCN1c2ccc(Br)cc2C(=O)CS1(=O)=O | i | 4% | i | 20µM*
CC12CC3CC(C)(C1)CC(Nc1nc(N4CCOCC4)nc4ccccc14)(C3)C2 | i | 9% | i | 20µM*
COc1ccc(S[C@]2(C(=O)NC(C)C)CC(=O)N[C@@H]2c2ccc(OC)cc2)cc1 | / | / | i | /
COc1ccc(C=CC(=O)c2ccc(OC)c(OC)c2)cc1O | i | ? | i | ?
N#Cc1ccc(/C=C2\CC3(OC(=O)c4ccc(F)cc4)CCCN2C3)cc1 (stereo unspecified) | / | / | i | /
CCOc1ccc(OCc2ccc(C(=O)N(CC)CC)cc2)cc1 | i | -11% | i | 13µM*
O=C(c1cc(-c2ccccc2Cl)on1)N1CCN(C(=O)c2ccco2)CC1 | i | -7% | i | ?
C/C(Cl)=C\Cn1c(O)c(N=NC(N)=S)c2ccccc21 | i | 14% | i | 18µM*
O=C(OCCF)N1CCN(/[N+]([O-])=N/Oc2ccc([N+](=O)[O-])cc2[N+](=O)[O-])CC1 | / | -49% | / | /
O=C(NC1CCCCN(Cc2cccc(F)c2)C1=O)c1cccc(F)c1 (stereo unspecified) | / | / | i | /
CCc1cc(C(=O)c2ccccc2)c(N)s1 | i | 2% | i | 11µM*
CN(C(=O)c1ccccc1OCC(=O)Nc1ccc(Br)cc1)c1ccccc1 | / | / | i | /
COc1ccc([N+](=O)[O-])cc1NC(=O)C(C)OC(=O)CC1CCCC1 (stereo unspecified) | i | -10%[1.84 µM] | ? | 20µM*
CC(C(=O)NCc1ccc2c(c1)OCO2)N1c2cccc3cccc(c23)S1(=O)=O (stereo unspecified) | i | 0% | i | 13µM*
COc1ccccc1/C=C1\NC(=S)N(CC2CCCO2)C1=O (stereo unspecified) | i | 1% | i | 14µM*
CCOC(=O)CNC(c1ccccc1)c1cc(Br)ccc1NC(=O)CCN1CCOCC1 (stereo unspecified) | i | -7% | i | 22µM*
Cc1ccccc1C(=O)Nc1cccc(C(=O)OCc2cc(=O)n3ccsc3n2)c1 | i | / | i | 3%
CN1CCCN(C(=O)c2cc(=O)[nH]c3ccccc23)c2nc3ccccc3nc21 | i | -12% | i | 13%
COc1cc(OC)cc(C(=O)Nc2ccc(Nc3ccccc3)cc2)c1 | i | 9% | 25µM* | -18%
O=C(c1c(Cl)nc2sccn12)N1CCN(c2cccc(Cl)c2)CC1 | i | -1% | i | 14µM*
C(=N/N1CCN(c2ccccc2)CC1)/c1ccco1 | / | / | i | /
CCCCCCC(=O)NC1CCCCN(Cc2cccc(Cl)c2)C1=O (stereo unspecified) | / | / | i | /
CCOc1ccc(NCc2cccn2-c2nnc(N3CCC(C(=O)NCCc4ccc(OC)c(OC)c4)CC3)s2)cc1 | i | / | 25µM* | -6%
Cc1ccc(C(=O)c2coc3ccc(O)c(Cl)c23)cc1 | i | -16% | i | 16µM*
CCCCNc1c(-c2cccc(-c3cc(C(C)=O)cs3)c2)nc2ccc(C)cn12 | i | -7% | i | 11µM*
O=C1CC(c2ccccc2)CC2=C1C=Nc1ccccc1N2 (stereo unspecified) | i | 1% | i | 0%
CC(=O)Nc1cccc(-c2csc(Nc3ccc(C)cn3)n2)c1 | i | 1% | i | ?
O=[N+]([O-])c1cccc(-c2nn(-c3ccccc3)cc2CO)c1 | i | 5% | i | 13µM*
